Rab9 prom act: activators of Rab9 promoter. Huh7 Rab9 promoter-luciferase reporter, luminescence, 24 h. Potency, µM (top dose mostly 9.22 µM), hits mostly activators. AID 485297. 320,000 compounds, 2.8% hits; further: nearly all actives have a fitted effect of over 60% in size
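Luminescence read-out: Huh7 cells stably expressing Rab9-luciferase, treated 24 h with compound at 37 °C, then lysed with luciferase reagent for 10 min at ambient before reading.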
ELG1 genotoxic: induces genotoxicity in HEK293T cells with luciferase-tagged ELG1; Potency, µM (top dose mostly 46 µM), usual class: activators; HEK293T ELG1-luciferase reporter, luminescence, 16 h; AID 504466; 330,000 compounds, 1.3% hits; further: nearly all actives have a fitted effect of over 60% in size
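Reporter readout depends on ELG1 protein level, which increases with genetic stress. After 16 hr compound exposure at 37 °C, luciferase activity was quantified using ONE-Glo.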
FLuc modulator: firefly luciferase modulation, counter-screen for miR-21 project; purified FLuc, Km substrates, luminescence inhibition; Potency, µM (top dose mostly 57.5 µM), most hits filed as inhibitors; 360,000 compounds, 6.9% hits; AID 588342; further: nearly all actives have a fitted effect of over 55% in size
Target sequence (P08659 whole entry, looked up): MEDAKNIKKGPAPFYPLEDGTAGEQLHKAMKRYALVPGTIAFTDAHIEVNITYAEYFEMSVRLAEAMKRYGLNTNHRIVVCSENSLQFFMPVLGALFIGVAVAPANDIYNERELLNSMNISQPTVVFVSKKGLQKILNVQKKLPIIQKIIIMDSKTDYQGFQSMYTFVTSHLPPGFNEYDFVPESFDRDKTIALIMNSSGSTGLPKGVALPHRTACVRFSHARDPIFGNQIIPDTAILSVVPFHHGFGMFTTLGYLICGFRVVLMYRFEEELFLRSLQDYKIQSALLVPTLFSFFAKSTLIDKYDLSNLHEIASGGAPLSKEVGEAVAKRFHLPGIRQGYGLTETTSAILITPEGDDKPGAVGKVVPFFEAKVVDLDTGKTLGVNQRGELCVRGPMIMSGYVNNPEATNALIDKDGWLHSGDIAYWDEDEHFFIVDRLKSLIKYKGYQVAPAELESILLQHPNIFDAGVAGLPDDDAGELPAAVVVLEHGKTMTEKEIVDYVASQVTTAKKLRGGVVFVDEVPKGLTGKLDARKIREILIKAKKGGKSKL
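Purified P. pyralis luciferase (10nM final) with 10uM D-luciferin and 10uM ATP (Km levels) in 50mM Tris acetate pH 7.5, 10mM Mg acetate, 0.01% Tween-20, 0.05% BSA; qHTS 6-point titration, ~60 µM downward; luminescence read.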
SMN2 splice up: increases expression of the SMN2 splice variant | HEK293 SMN2-luciferase splicing reporter, luminescence, 30-36 h | Potency, µM (series often up to 46.1 µM), most hits filed as activators | 210,000 compounds, 2.8% hits; further: nearly all actives have a fitted effect of over 55% in size
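HEK293 cells carry an SMN2 minigene-luciferase reporter in which exon 7 inclusion puts luciferase in frame. Cells were seeded at 2000 cells/well, attached for 10-12 hours, then exposed to compounds for 30-36 hours at 37C before ONE-Glo luminescence.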
NPC1 prom act: NPC1 promoter activation; Huh7 NPC1 promoter luciferase reporter, 24 h; Potency, µM (doses to about 9.22 µM), hits mostly activators; 320,000 compounds, 2.4% hits; further: nearly all actives have a fitted effect of over 60% in size
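Quantitative HTS used a cell-based reporter: Huh7 cells stably bearing the NPC1 promoter upstream of luciferase were treated with compounds for 24 h, and promoter activation was read as luminescence.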
Of the large screens only hits and unclear results are named; the others gave an inactive call. This is a sample that favours compounds with a hit; in the whole collection about 7.5% have one here. The call rests on the fitted dose curve; in most records, active means well fitted curve in the direction sought with a large enough effect; inconclusive means small, poorly fitted or top-dose-only effect, or another doubt; inactive means no such curve, though single readings can be large; an effect the other way counts as inactive or inconclusive.

O=C(NCCc1ccccn1)c1cncc(Br)c1	none (no result: SMN2 splice up)
Clc1ccccc1-c1nc(-c2ccc(Br)o2)no1	Rab9 prom act 0.708µM, ELG1 genotoxic 4.11µM, FLuc modulator 1.2µM, NPC1 prom act 1.26µM (no result: SMN2 splice up)
Cc1ccc(C(=O)NCCOc2cccc(C)c2)cc1	ELG1 genotoxic inconclusive, FLuc modulator 24µM
COc1ccc(/C=N/NC(=O)c2cc(C)oc2C)cc1OC	FLuc modulator inconclusive (no result: SMN2 splice up)
O=C(O)c1ccc(N/N=C/c2cccc3nccnc23)cc1	Rab9 prom act inconclusive, FLuc modulator 6.75µM, NPC1 prom act inconclusive (no result: SMN2 splice up)
C=CCn1c(COc2cc(C)ccc2C(C)C)nnc1SCC(=O)c1c(N)n(C)c(=O)n(C)c1=O	FLuc modulator 4.78µM
CSc1nnc(NC(=O)CCc2ccccc2)s1	Rab9 prom act inconclusive
Cc1cc(N=NC(=O)c2ccccc2O)c2ccccc2c1O	Rab9 prom act 3.2µM, FLuc modulator 11µM, NPC1 prom act inconclusive
CN(C)c1ccc(NS(=O)(=O)c2cc(Cl)ccc2Cl)cc1	FLuc modulator 19µM
Cc1nc2cc(CO)ccc2n1C	none
Cc1ccc2c(Cl)c(C(=O)NCCc3ccccc3)sc2c1	Rab9 prom act 2.51µM, ELG1 genotoxic inconclusive, FLuc modulator 6.01µM, SMN2 splice up 15.8µM, NPC1 prom act 3.55µM
Cc1cc(C(=O)OCC(=O)c2ccc(Br)s2)no1	FLuc modulator 9.5µM
O=C(CN1CCN(c2ccccc2)CC1)Nc1scc2c1c(=O)oc1ccccc12	none (no result: SMN2 splice up)
CC1=NN(c2ccccc2)C(=O)/C1=C\c1cc(C)n(-c2cccnc2)c1C	FLuc modulator 2.69µM (no result: SMN2 splice up)
O=C(Nc1nnc(C(F)(F)F)s1)c1ccc(Br)s1	FLuc modulator 8.49µM, SMN2 splice up inconclusive, NPC1 prom act inconclusive
COc1ccc(C(=O)NNC2=Nc3cccc4cccc2c34)cc1	none
COCCNC(=O)c1cc2sc3ccccc3c2s1	Rab9 prom act 2.8µM, ELG1 genotoxic 15µM, FLuc modulator 11µM, SMN2 splice up 14µM, NPC1 prom act inconclusive
COc1ccc(C(=O)Nc2cccc(/C=C(\CCC(=O)O)c3nc4ccccc4s3)c2)cc1	Rab9 prom act inconclusive, FLuc modulator 9.5µM, NPC1 prom act 3.2µM (no result: SMN2 splice up)
COc1ccc(OCCCC(=O)Nc2ccc3c(c2)OCCO3)cc1	SMN2 splice up inconclusive
COc1cc(/C=C/C2=NNC(=O)CC2)cc(OC)c1OC	ELG1 genotoxic inconclusive (no result: SMN2 splice up)
Cc1cc(C)c(NC(=O)CS)c(Cl)c1	none
Nc1ccc2nc(NC(=O)C3CCCCC3)sc2c1	Rab9 prom act 4.5µM, ELG1 genotoxic 21µM, FLuc modulator 6.7µM, SMN2 splice up 14µM, NPC1 prom act inconclusive
C/C=C/c1ccc(OC)cc1	none (no result: Rab9 prom act, ELG1 genotoxic, FLuc modulator, NPC1 prom act)
CCS(=O)(=O)c1ccccc1C(=O)N1CCN(c2nc3ccccc3s2)CC1	none (no result: Rab9 prom act, ELG1 genotoxic, SMN2 splice up, NPC1 prom act)
Cc1ccc(NC(=O)COc2ccccc2C(=O)NCCc2ccccc2)cc1	FLuc modulator 21µM (no result: SMN2 splice up)
Cc1cc(OC(=O)c2ccccc2Br)cc(=O)n1C	FLuc modulator 21µM
Cc1ccc(CCNC(=O)c2ccc(NC3=NC4CS(=O)(=O)CC4S3)cc2)cc1 (configuration not stated)	none (no result: SMN2 splice up)
Cc1nn2c(-c3ccco3)ccnc2c1-c1ccc(Cl)cc1	FLuc modulator 5.36µM (no result: Rab9 prom act, ELG1 genotoxic, NPC1 prom act)
Cc1cc(C)nc(NS(=O)(=O)c2ccc(NC(=S)NC(=O)C(C)C)cc2)n1	none
CCC(=O)NCCc1sc2nc(-c3ccc(OC)cc3)nn2c1C	FLuc modulator 19µM (no result: Rab9 prom act, ELG1 genotoxic, SMN2 splice up, NPC1 prom act)
CS(=O)(=O)N1CCc2cc(-c3csc(NC(=O)C(c4ccccc4)c4ccccc4)n3)ccc21	none
COc1ccc(-c2csc(C3=C(O)CN(CCCN4CCCC4=O)C3=N)n2)cc1OC	FLuc modulator 8.5µM, SMN2 splice up inconclusive
Cc1ccc(C)c(NC(=O)CCc2ccc(C)o2)c1	none (no result: SMN2 splice up)
Cc1noc(C)c1NC(=O)Nc1ccc2c(c1)C(=O)N([C@H](C)CO)C[C@H](C)[C@@H](CN(C)C(=O)NC(C)C)O2	none (no result: Rab9 prom act, FLuc modulator, SMN2 splice up, NPC1 prom act)
COc1cccc(C(=O)NCCOc2cc(C)cc(C)c2)c1	FLuc modulator inconclusive
COc1cc(C(=O)N2CCN(C(=O)COc3ccc4ccccc4c3)CC2)cc(OC)c1OC	FLuc modulator 11µM
CCc1ccc2nc(NC(=O)c3ccc(N4C(=O)CCC4=O)cc3)sc2c1	FLuc modulator 8.5µM (no result: SMN2 splice up)
O=C(COc1ccc(Cl)cc1)OCc1csc(Nc2ccccc2)n1	none
C/C(=N/OC(=O)c1ccccc1Br)c1ccc(C)cc1	ELG1 genotoxic inconclusive, FLuc modulator 2.69µM (no result: SMN2 splice up)
CCOC(=O)c1cccc(NC(=O)c2ccc3c(Cl)c4c(nc3c2)CCC4)c1	FLuc modulator 0.301µM (no result: Rab9 prom act, ELG1 genotoxic, NPC1 prom act)
Cc1cc(C)cc(NC(=O)c2ccc(S(=O)(=O)NCc3cccnc3)cc2)c1	none (no result: SMN2 splice up)
c1ccc(-c2cc(-c3ccccc3)n3ncnc3n2)cc1	none
C=CCOC(=O)CCCC(=O)NC1CCCCC1	none
COc1ccccc1/C=C/C(=O)Nc1cccnc1Cl	FLuc modulator 26.9µM, NPC1 prom act inconclusive (no result: SMN2 splice up)
CSc1nn2c(C(F)(F)F)cc(C(F)(F)F)nc2c1C(N)=O	none (no result: SMN2 splice up)
Cc1ccc(CNc2ccc3c(c2)nc(C)n3C)cc1	Rab9 prom act 0.63µM, ELG1 genotoxic 2.1µM, FLuc modulator 4.3µM, NPC1 prom act 0.56µM (no result: SMN2 splice up)
O=C(NCc1cccnc1)c1ccc(S(=O)(=O)Nc2ccccc2)cc1	none (no result: SMN2 splice up)
Cc1ccc(-c2cn3c(=O)cc(C)[nH]c3n2)cc1	Rab9 prom act 0.794µM, ELG1 genotoxic inconclusive, FLuc modulator 0.849µM, SMN2 splice up 10µM, NPC1 prom act 1.58µM
O=C(CSc1nc2ncccc2[nH]1)Nc1ccc2c(c1)OCO2	FLuc modulator inconclusive (no result: SMN2 splice up)
Clc1ccc(-c2noc(CN3CCOCC3)n2)cc1	Rab9 prom act 3.16µM, ELG1 genotoxic inconclusive, FLuc modulator inconclusive, NPC1 prom act 2µM (no result: SMN2 splice up)
CC(=O)Nc1nc(-c2ccc3c(c2)CCN3C(=O)C2CC2)c(C)s1	FLuc modulator inconclusive (no result: SMN2 splice up)
COc1ccccc1OCCSc1nc2ccccc2c(=O)[nH]1	ELG1 genotoxic inconclusive, FLuc modulator inconclusive, SMN2 splice up inconclusive
Cc1ccc(C(=O)O/N=C(\N)Cc2cccs2)cc1[N+](=O)[O-]	Rab9 prom act 3.2µM, ELG1 genotoxic inconclusive, NPC1 prom act 2.2µM (no result: SMN2 splice up)
O=C(COC(=O)COc1ccc(Cl)cc1Br)NCc1cccs1	FLuc modulator inconclusive
CN1C(=O)N(C)C(c2ccccc2Cl)C2=C1CC(C)(C)CC2=O (configuration not stated)	none (no result: SMN2 splice up)
